Our source for the outcome and AC50 values is PubChem BioAssay (EPA / NIEHS).

Inconclusive results are not listed. Active and inactive are the calls of the source. How the source made its calls, unless noted: active means hit-call score of the fitted dose curve at least 0.9, where 1 is the maximum; inactive means score below 0.9.

Experiment [1] is described as follows: ATG_DR4_LXR_CIS: Attagene CIS-FACTORIAL HepG2 Assay for human Liver X Receptor (LXR), DR4 submotif (AID 2282929). Particulars: HepG2 Attagene DR4 cis-reporter, mRNA transcription; actives raise or lower the signal. In outline:
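Fluorescence intensity of labelled reporter cDNA fragments, separated by capillary electrophoresis, gives the signal. HepG2 cells bearing cis-regulated reporter constructs were treated 24 h; activity fitted bidirectionally relative to DMSO negative control.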

Experiment [2] is described as follows: ATG_Ets_CIS: Attagene CIS-FACTORIAL HepG2 Assay for human Erythroblast Transformation Specific (ETS) (AID 2282941). Particulars: HepG2 ETS cis-reporter transcription, actives raise or lower the signal. In outline: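 Multiplexed reporter transcript profiling: HepG2, 24 h treatment, total RNA to cDNA, PCR, 6-FAM labelling, HpaI cut, capillary electrophoresis. Gain- or loss-of-signal fitted against DMSO.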

Experiment [3] can be described thus: ATG_M_06_CIS: Attagene CIS-FACTORIAL HepG2 Assay for M06 Transcription Factor (Internal Marker) (AID 2282950). Particulars: HepG2 Attagene CIS-FACTORIAL M06 internal marker reporter; actives raise or lower the signal. In outline: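 Measured 24 h post-dosing in transiently transfected HepG2 cells, this internal-marker endpoint reports reporter mRNA via RT-PCR with fluorescent primer extension and capillary electrophoresis. DMSO served as negative control and baseline for bidirectional fitting.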

Experiment [4] has as its target Hypoxia-inducible factor 1-alpha (Homo sapiens) (UniProt Q16665). The experiment can be described thus: ATG_HIF1a_CIS: Attagene CIS-FACTORIAL HepG2 Assay for human Hypoxia Inducible Factor 1 (HIF1A) (AID 2282951). Particulars: HepG2 Attagene cis-factorial HIF1a reporter transcription; actives raise or lower the signal. In outline:
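Fluorescence intensity of capillary-separated, 6-FAM-labelled reporter amplicons gives mRNA induction in HepG2 cells carrying transfected cis-promoter reporter units; cells exposed 24 h, responses fitted up or down from DMSO.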

Experiment [5] concerns the target Hepatocyte nuclear factor 6 (Homo sapiens) (UniProt Q9UBC0). Description: ATG_HNF6_CIS: Attagene CIS-FACTORIAL HepG2 Assay for human Hepatocyte Nuclear Factor 6 (HNF6) (AID 2282952). Particulars: HepG2 Attagene cis-factorial HNF6 reporter transcription; actives raise or lower the signal. The method, boiled down:
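Endogenous factor activity read in transiently transfected HepG2 via promoter-regulated reporter transcripts. RNA harvested 24 h post-dosing, reverse-transcribed, PCR-amplified, FAM-labelled, HpaI-digested and resolved by capillary electrophoresis; fitted in both directions against DMSO.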

The target in experiment [6] is Heat shock factor protein 1 (Homo sapiens) (UniProt Q00613). The experiment can be described thus: ATG_HSE_CIS: Attagene CIS-FACTORIAL HepG2 Assay for human Heat Shock Transcription Factor 1 (HSE) (AID 2282953). Particulars: HepG2 HSE cis-reporter, Attagene RNA transcription; actives raise or lower the signal. The method, boiled down:
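Reporter mRNA induction in HepG2 is measured 24 h after dosing, using transiently transfected multiplexed cis-regulated reporter units. Signal comes from capillary electrophoresis of labelled RT-PCR products, with DMSO as negative control.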

The nature of experiment [7]: ATG_Sox_CIS: Attagene CIS-FACTORIAL HepG2 Assay for human SRY-box transcription factor (SOX) (AID 2282960). Particulars: HepG2 Attagene cis-factorial SOX reporter, mRNA; actives raise or lower the signal. The method, boiled down:
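Measures mRNA induction of a SOX1-associated reporter in HepG2 after 24 h dosing. Fluorescently labelled RT-PCR fragments are separated by capillary electrophoresis, and gain or loss relative to DMSO control is fitted.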

Experiment [8] in a line: ATG_TA_CIS: Attagene CIS-FACTORIAL HepG2 Assay for human TA Basal Promoter (AID 2282964). Particulars: HepG2 Attagene CIS-factorial TA basal promoter reporter; actives raise or lower the signal. The method, boiled down: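 Cis-factorial format in HepG2: reporters report endogenous factors, not chimeric Gal4 fusions. After 24 h treatment, reporter transcripts were measured by RT-PCR-capillary electrophoresis fluorescence, analysed bidirectionally versus DMSO.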

The nature of experiment [9]: ATG_TCF_b_cat_CIS: Attagene CIS-FACTORIAL HepG2 Assay for human T-Cell-Factor with beta-catenin (TCF/b-cat) (AID 2282965). Particulars: HepG2 TCF/beta-catenin cis-reporter transcription, actives raise or lower the signal. The method, boiled down: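 Measured: reporter mRNA in HepG2 transiently transfected with cis-promoter reporter units, 24 h after chemical addition. Fitting was bidirectional, DMSO as negative control.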

Experiment [10] in a line: ATG_TAL_CIS: Attagene CIS-FACTORIAL HepG2 Assay for human TAL Basal Promoter (AID 2282966).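 Further: background control endpoint measuring basal TAL promoter reporter mRNA not a specific factor.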 Particulars: HepG2 Attagene cis-factorial TAL promoter reporter; actives raise or lower the signal. The method, boiled down: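 Background-control endpoint: basal TAL promoter reporter transcripts in transiently transfected HepG2, measured 24 h after dosing. Read-out by RT-PCR with fluorescent primer extension and capillary electrophoresis; gain or loss of signal fitted relative to DMSO.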

A short description of experiment [11]: ATG_TGFb_CIS: Attagene CIS-FACTORIAL HepG2 Assay for human Transforming Growth Factor (TGF) (AID 2282967). Particulars: HepG2 Attagene CIS TGFb reporter, mRNA transcription; actives raise or lower the signal. The method, boiled down: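 Multiplexed cis-reporter HepG2 system, 24 h treatment; mRNA induction read by fluorescence after RT-PCR and CE; DMSO negative control, bidirectional curve fitting.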

The target in experiment [12] is X-box-binding protein 1 (Homo sapiens) (UniProt P17861). Description: ATG_Xbp1_CIS: Attagene CIS-FACTORIAL HepG2 Assay for human X-box Binding Protein 1 (XBP1) (AID 2282972). Particulars: HepG2 XBP1 cis-element reporter, Attagene multiplex; actives raise or lower the signal. In outline:
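Human hepatoma HepG2, cis-element reporter system, 24 h treatment; mRNA quantified by RT-PCR/CE fluorescence; fit relative to DMSO.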

The target of experiment [13] is Transcriptional activator Myb (Homo sapiens) (UniProt P10242). Description: ATG_Myb_CIS: Attagene CIS-FACTORIAL HepG2 Assay for human Myeloblastosis (Myb) Proto-Oncogene Transcription Factor (AID 2282986). Particulars: HepG2 Attagene CIS-FACTORIAL Myb reporter transcription; actives raise or lower the signal. In outline:
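Transiently transfected HepG2 cells, treated 24 h. Reporter mRNA quantified by RT-PCR/capillary electrophoresis; bidirectional fit relative to DMSO.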

The target in experiment [14] is Nuclear respiratory factor 1 (Homo sapiens) (UniProt Q16656). Description: ATG_NRF1_CIS: Attagene CIS-FACTORIAL HepG2 Assay for human Nuclear Respiratory Factor 1 (NRF1) Orphan Gene (AID 2282987). Particulars: HepG2 NRF1 cis-element reporter, Attagene multiplex; actives raise or lower the signal. The method, boiled down: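 Cells (HepG2, transient MRTU transfection) are exposed to compound for 24 h, then RNA isolated and reporter mRNA amplified and fluorescently labelled. Fragments are separated by capillary electrophoresis; signal change is fitted bidirectionally relative to DMSO.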
Nuclear respiratory factor 1 (Homo sapiens), sequence (Q16656 whole entry, looked up, the tested form may be a part): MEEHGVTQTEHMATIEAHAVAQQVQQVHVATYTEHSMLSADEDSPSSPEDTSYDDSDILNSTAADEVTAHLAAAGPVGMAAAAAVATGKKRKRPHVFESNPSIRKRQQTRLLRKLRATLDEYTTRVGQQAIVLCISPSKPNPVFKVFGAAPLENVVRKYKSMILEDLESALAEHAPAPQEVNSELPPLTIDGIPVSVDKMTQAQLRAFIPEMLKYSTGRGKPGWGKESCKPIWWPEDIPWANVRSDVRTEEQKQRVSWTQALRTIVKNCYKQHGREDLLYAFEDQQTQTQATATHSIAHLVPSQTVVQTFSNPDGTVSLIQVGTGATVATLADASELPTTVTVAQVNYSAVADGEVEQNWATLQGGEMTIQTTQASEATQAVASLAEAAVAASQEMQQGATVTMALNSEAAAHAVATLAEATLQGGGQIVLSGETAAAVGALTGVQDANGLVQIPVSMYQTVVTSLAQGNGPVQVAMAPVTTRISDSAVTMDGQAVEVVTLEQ

The target in experiment [15] is Myc proto-oncogene protein (Homo sapiens) (UniProt P01106). The experiment can be described thus: ATG_Myc_CIS: Attagene CIS-FACTORIAL HepG2 Assay for human Myelocytomatosis (Myc) Proto-Oncogene Transcription Factor (AID 2282990). Particulars: HepG2, Attagene cis-reporter transcription factor activity; actives raise or lower the signal. The method, boiled down:
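Cells of the HepG2 human liver line bear multiple cis-driven reporter transcription units. Reporter mRNA after 24 h exposure is reverse-transcribed, amplified, labelled and resolved by capillary electrophoresis, with gain- or loss-of-signal fitting relative to DMSO.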

Experiment [16] in a line: ATG_NRF2_ARE_CIS: Attagene CIS-FACTORIAL HepG2 Assay for human Nuclear Factor Erythroid 2 Related Factor 2 (NFR2) response to Antioxidant Response Elements (ARE) (AID 2282992).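 On AC50: reporter mRNA level measured by RT-PCR and capillary electrophoresis fluorescence.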 Particulars: HepG2 Attagene ARE/NRF2 reporter, transcription factor activity; actives raise or lower the signal. In outline: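 Fluorescence intensity of reporter-specific cDNA fragments, separated by capillary electrophoresis, reflects mRNA induction in transfected HepG2 cells at 24 h. Activity is fitted bidirectionally, DMSO serving as baseline.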

Experiment [17] can be described thus: ATG_Oct_MLP_CIS: Attagene CIS-FACTORIAL HepG2 Assay for human Octamer-Binding Transcription Factor (Oct) (AID 2282993). Particulars: HepG2 Attagene cis-factorial Oct reporter, mRNA; actives raise or lower the signal. In outline: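 After 24 h compound exposure, transfected HepG2 cells were lysed for total RNA; reporter-specific cDNA was PCR-amplified, fluorescently labelled and sized by capillary electrophoresis. Bidirectional curve fitting used DMSO as baseline.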

Experiment [18] concerns the target Cellular tumor antigen p53 (Homo sapiens) (UniProt P04637). Description: ATG_p53_CIS: Attagene CIS-FACTORIAL HepG2 Assay for human p53 Transcription Factor (AID 2282994). Particulars: HepG2 p53 cis-element reporter, Attagene mRNA; actives raise or lower the signal. The method, boiled down:
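Transiently transfected HepG2 (multiple cis reporter transcription units); exposure 24 h; reporter RNA via RT-PCR, 6-FAM extension, 2 h HpaI digest at 37 C, CE detection; DMSO baseline.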

Experiment [19] has as its target Nuclear receptor subfamily 1 group I member 2 (Homo sapiens) (UniProt O75469). Description: ATG_PXR_TRANS: Attagene TRANS-FACTORIAL HepG2 Assay for human Pregnane X Receptor (PXR) (AID 2283008; active means hit-call score of the fitted dose curve at least 0.9, where 1 is the maximum). In outline: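 Transient HepG2 transfectants carrying multiplexed reporter transcription units; PXR activity read through a Gal4 chimera. 24 h exposure. RT-PCR/CE fluorescence; upward curve fit referenced to DMSO.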

Experiment [20] in a line: ATG_XTT_Cytotoxicity: Cytotoxicity Assessment in the Attagene TRANS-FACTORIAL HepG2 Assay (AID 2283584; active means hit-call score of the fitted dose curve at least 0.9, where 1 is the maximum). The method, boiled down:
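Viability endpoint from XTT after 24 h chemical exposure of reporter-transfected human HepG2 liver cells; signal loss fitted relative to DMSO negative control.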

Hepatocyte nuclear factor 6 (Homo sapiens), sequence (Q9UBC0 whole entry, looked up): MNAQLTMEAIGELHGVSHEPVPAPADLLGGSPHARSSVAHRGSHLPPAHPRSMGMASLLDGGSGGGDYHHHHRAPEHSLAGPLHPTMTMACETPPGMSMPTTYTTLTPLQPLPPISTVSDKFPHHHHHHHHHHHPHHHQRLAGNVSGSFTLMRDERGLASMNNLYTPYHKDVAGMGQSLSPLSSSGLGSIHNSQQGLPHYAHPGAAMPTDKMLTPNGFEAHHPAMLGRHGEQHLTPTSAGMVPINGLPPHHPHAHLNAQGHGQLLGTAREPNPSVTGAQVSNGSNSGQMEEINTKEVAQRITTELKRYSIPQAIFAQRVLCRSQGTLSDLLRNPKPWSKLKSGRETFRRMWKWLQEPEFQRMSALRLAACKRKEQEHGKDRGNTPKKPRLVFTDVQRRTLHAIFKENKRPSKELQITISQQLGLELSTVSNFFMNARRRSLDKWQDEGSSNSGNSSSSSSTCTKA
X-box-binding protein 1 (Homo sapiens), sequence (P17861 whole entry, looked up): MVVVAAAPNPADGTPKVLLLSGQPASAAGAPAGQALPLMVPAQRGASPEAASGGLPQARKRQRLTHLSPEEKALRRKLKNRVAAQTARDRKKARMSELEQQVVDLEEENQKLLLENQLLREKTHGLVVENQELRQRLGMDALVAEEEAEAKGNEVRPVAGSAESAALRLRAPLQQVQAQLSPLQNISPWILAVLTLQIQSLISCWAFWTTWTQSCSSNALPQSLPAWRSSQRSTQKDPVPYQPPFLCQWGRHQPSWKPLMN
Heat shock factor protein 1 (Homo sapiens), sequence (Q00613 whole entry, looked up): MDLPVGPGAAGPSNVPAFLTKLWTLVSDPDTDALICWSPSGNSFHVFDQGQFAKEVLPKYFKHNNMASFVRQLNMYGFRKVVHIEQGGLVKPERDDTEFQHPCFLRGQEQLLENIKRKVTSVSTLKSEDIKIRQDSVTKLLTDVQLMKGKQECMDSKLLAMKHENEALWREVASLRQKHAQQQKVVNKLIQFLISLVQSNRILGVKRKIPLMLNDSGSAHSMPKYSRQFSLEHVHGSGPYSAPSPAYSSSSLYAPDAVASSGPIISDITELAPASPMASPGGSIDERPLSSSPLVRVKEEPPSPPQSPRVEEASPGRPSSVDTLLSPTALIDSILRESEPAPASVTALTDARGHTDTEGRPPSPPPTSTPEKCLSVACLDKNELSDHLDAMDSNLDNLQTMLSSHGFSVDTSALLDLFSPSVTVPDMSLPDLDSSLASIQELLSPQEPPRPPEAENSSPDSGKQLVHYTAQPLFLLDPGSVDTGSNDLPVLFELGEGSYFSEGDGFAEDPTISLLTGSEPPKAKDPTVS
Nuclear receptor subfamily 1 group I member 2 (Homo sapiens), sequence (O75469 whole entry, looked up, the tested form may be a part): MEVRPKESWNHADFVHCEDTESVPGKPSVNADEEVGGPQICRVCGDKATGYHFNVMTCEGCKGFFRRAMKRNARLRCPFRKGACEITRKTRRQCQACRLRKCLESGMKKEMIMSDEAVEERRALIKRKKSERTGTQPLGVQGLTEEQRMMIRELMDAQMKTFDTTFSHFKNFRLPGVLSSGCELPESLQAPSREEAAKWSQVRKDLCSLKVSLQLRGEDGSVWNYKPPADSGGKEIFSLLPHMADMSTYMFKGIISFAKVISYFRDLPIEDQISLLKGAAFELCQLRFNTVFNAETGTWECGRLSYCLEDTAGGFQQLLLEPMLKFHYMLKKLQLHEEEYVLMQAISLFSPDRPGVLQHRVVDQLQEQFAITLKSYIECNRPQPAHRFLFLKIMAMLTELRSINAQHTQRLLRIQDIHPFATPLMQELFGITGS
Hypoxia-inducible factor 1-alpha (Homo sapiens), sequence (Q16665 whole entry, looked up): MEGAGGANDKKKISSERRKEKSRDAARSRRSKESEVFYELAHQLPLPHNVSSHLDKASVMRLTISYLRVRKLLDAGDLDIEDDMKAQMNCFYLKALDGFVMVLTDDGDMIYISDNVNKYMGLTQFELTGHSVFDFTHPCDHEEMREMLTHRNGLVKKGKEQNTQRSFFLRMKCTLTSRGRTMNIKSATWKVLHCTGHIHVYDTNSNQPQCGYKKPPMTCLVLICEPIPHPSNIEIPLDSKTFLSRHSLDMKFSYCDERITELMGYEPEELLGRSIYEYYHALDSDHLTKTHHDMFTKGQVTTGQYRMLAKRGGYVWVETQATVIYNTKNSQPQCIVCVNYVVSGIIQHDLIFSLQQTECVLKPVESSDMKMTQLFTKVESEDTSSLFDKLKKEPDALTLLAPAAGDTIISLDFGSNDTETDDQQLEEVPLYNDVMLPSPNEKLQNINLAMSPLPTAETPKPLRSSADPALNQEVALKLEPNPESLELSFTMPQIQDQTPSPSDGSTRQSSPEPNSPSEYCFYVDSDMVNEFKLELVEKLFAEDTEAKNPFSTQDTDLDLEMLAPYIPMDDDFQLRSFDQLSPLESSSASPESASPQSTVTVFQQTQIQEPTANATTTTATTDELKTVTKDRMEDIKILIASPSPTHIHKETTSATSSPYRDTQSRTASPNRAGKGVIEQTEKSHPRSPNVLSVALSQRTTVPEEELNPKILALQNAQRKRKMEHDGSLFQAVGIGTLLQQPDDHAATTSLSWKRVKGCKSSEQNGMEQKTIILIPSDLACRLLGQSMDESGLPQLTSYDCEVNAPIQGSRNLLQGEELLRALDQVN
Cellular tumor antigen p53 (Homo sapiens), sequence (P04637 whole entry, looked up): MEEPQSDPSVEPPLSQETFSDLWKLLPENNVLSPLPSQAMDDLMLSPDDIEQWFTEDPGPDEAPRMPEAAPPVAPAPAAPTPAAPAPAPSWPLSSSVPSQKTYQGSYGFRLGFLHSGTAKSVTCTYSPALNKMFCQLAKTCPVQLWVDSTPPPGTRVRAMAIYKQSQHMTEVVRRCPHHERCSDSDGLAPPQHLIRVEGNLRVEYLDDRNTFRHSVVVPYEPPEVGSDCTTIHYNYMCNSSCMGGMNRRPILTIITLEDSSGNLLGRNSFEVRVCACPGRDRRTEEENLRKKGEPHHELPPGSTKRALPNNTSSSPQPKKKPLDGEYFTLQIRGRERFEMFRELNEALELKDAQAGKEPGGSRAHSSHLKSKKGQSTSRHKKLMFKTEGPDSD
Transcriptional activator Myb (Homo sapiens), sequence (P10242 whole entry, looked up): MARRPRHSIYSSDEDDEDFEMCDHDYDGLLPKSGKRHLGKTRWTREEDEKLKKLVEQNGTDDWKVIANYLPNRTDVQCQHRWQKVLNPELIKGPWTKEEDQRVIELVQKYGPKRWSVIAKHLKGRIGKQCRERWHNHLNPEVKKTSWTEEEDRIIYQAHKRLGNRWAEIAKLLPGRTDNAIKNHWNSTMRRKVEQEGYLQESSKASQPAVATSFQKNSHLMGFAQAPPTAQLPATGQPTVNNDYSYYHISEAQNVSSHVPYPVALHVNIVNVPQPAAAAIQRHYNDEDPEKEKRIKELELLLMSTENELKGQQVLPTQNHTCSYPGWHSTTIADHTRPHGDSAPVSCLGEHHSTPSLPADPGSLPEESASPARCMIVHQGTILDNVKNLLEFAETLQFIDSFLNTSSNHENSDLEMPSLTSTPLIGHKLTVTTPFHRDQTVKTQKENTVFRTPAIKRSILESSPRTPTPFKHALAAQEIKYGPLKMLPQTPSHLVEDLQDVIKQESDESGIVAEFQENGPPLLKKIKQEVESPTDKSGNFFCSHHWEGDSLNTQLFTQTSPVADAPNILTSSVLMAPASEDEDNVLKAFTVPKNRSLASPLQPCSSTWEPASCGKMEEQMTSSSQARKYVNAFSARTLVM
Myc proto-oncogene protein (Homo sapiens), sequence (P01106 whole entry, looked up): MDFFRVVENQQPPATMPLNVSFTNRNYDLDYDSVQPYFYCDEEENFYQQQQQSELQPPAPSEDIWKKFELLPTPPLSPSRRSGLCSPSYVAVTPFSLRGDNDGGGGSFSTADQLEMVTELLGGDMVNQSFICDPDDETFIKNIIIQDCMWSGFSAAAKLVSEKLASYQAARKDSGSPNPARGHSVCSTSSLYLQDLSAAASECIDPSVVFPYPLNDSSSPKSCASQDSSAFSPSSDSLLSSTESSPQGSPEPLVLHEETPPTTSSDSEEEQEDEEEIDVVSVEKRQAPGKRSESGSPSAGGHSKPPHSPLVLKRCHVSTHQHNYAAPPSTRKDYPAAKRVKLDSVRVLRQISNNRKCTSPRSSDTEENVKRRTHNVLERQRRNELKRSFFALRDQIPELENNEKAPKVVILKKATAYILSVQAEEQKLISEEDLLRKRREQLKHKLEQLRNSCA

As for `CC(=O)CCc1ccccc1`, the compound was called inactive in [1], in experiment [2], in experiment [3], in experiment [4], in experiment [5] and in [6]. Besides, the outcome in experiment [7], in [8], in [9], in experiment [10], in experiment [11] and in experiment [12] was inactive. The call in experiment [13], in [14], in [15], in [16], in [17] and in experiment [18] was inactive. Besides, the call in [19] and in experiment [20] was inactive.

As for `CCCCCCC1CCCC(=O)O1` (stereo not drawn), the outcome in experiment [1], in experiment [3], in experiment [4], in experiment [5], in experiment [6] and in experiment [7] was inactive. Also, the call in [8], in [9], in experiment [11], in [12], in [13] and in experiment [14] was inactive. Moreover, the compound was classed as inactive in [15], in experiment [17], in experiment [18], in experiment [19] and in [20]. The half-maximal activity concentration (AC50) in experiment [16] was 139 µM (active).

As for `COC(=O)/C=C\C(=O)OC`, the compound was classed as inactive in [1], in [3], in experiment [4], in experiment [6], in [8] and in experiment [9]. The call in [11], in experiment [12], in [13], in experiment [14], in experiment [15] and in experiment [17] was inactive. For the same compound, the call in experiment [18], in [19] and in experiment [20] was inactive. In addition, the AC50 is 100 µM (active) in [2], 128 µM (active) in experiment [5] and 10.5 µM (active) in experiment [16].

Regarding `Clc1ccc(Sc2cc(Cl)c(Cl)cc2Cl)cc1`, the compound was called inactive in experiment [1], in experiment [4], in experiment [5], in experiment [7], in [8] and in experiment [9]. Also, the compound was called inactive in experiment [10], in experiment [11], in [12], in experiment [13], in [14] and in experiment [15]. For the same compound, the compound was classed as inactive in experiment [16], in experiment [17], in experiment [18] and in experiment [20]. The AC50 in experiment [19] is 2.22 µM (active).
